Common to all, as to test: NCI-60 one-dose screen, 48 h (100 = growth as untreated, 0 = no growth, -100 = all killed)
The test system of test [1] is BT-549 breast. The settings on record: 10 µM unless noted.
For test [2], the system named is MDA-MB-435 melanoma. The settings on record: 10 µM unless noted.
In test [3] the test system is SW-620 colon. The settings on record: 10 µM unless noted.
The test system of test [4] is MCF7 breast. To be noted: 10 µM.
Test [5] relates to HCT-116 colon. The settings on record: 10 µM unless noted.
The subject of test [6] is HCC-2998 colon. To be noted: 10 µM unless noted.
In test [7] the test system is KM12 colon. The settings on record: 10 µM unless noted.

The source of these data is PubChem BioAssay (NCI).

Compounds without any hit were thinned out: in the full panel of roughly 83,000, 20% have a hit.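 In brief: 96-well plates, 48 h treatment, single concentration, percent growth endpoint.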 Values without a mark were called inactive. Active and inactive are the calls of the source. How the source made its calls: active means growth percent below 10; inactive means the rest.

For the molecule `COC(=O)[C@H](NC(=O)C1(C)CCC[C@]2(C)[C@H]3C[C@H]4C(C(C)C)=C[C@]3(CC[C@@H]12)[C@@H]1C(=O)CCC(=O)[C@@H]14)C(C)C` (some centres undefined), the growth in test [1] is 106%; in test [2] it was 104%; in test [3] it was 106%; in test [4] it was 98.2%; in test [5] it was 106%; in test [6], 104%. The growth in test [7] was 105%.

Turning to `COc1cc2nc(NC3CCCC3)nc(NC3CCN(C(C)C)CC3)c2cc1OC`, the growth in test [1] was 76.7%; in test [2], -34.3% (active); in test [3] it was 59.2%; in test [4], 39.8%; in test [5] it was 66.5%; in test [6], 29.6%. For the same molecule, the growth in test [7] is 79.2%.

Consider `NCCCNc1nc2ccccc2c2c(=O)c3cc(F)ccc3sc12`, for which the growth is 81.1% in test [1]; -91% (active) in test [2]; -83.5% (active) in test [3]; -69.8% (active) in test [4]; -78.2% (active) in test [5]; -73.7% (active) in test [7].

With `O=C(N/N=C/c1ccccc1O)C(=O)Nc1ccc(F)cc1`, the growth is 59.3% in test [1]; 59.3% in test [2]; 44.5% in test [3]; 20.9% in test [4]; 37.6% in test [5]; 38.8% in test [6]. Besides, in test [7], the growth is 42.3%.

Take `COc1cc(/C(C#N)=C/c2nc3c(N4CCOCC4)nc(Cl)nc3n2C)cc(OC)c1OC`: the growth in test [1] is 20.7%; in test [2], -48.5% (active); in test [3] it was 19.8%; in test [4], 6.74% (active); in test [5], 4.75% (active); in test [6] it was 7.16% (active). Besides, the growth in test [7] is 1.09% (active).

For the molecule `COc1ccc(-c2c(-c3ccc(OC)c(O)c3)cnc3ncnn23)cc1`, the growth in test [1] is 102%; in test [2], 108%; in test [3], 99.1%; in test [4], 95.2%; in test [5], 98%; in test [6] it was 109%. In test [7], the growth is 102%.

Regarding `COc1ccc(/C(C#N)=C/c2nc3c(N4CCOCC4)nc(Cl)nc3n2C)cc1OC`, the growth in test [1] was -15.7% (active); in test [2], -64.5% (active); in test [3], -53.7% (active); in test [4], 6.49% (active); in test [5] it was -73.2% (active); in test [7], -0.417% (active).

Turning to `COc1ccc(-c2nsc3c2NC(=O)CC3c2ccc3c(c2)OCCO3)cc1` (centres undefined), the growth in test [1] is 27.8%; in test [2] it was -46.6% (active); in test [3], 35.7%; in test [4], 24.7%; in test [5] it was 12.7%; in test [6] it was 33.5%. The growth in test [7] was 20.6%.

As for `COc1cc2c(cc1OC)C(=O)C(CC1CCN(C(=O)Nc3ccc(C)cc3)CC1)C2` (centres undefined), the growth in test [1] was 96.6%; in test [2] it was 97.7%; in test [3], 94.6%; in test [4], 90.4%; in test [5], 97.4%; in test [6], 116%. In addition, in test [7], the growth was 94.3%.

With `COc1cccc(-c2nn(C)c3sc(C(=O)NCCN4CCN(c5ccccc5F)CC4)cc23)c1`, the growth is 90.8% in test [1]; -55.7% (active) in test [2]; 74.6% in test [3]; 15.1% in test [4]; 33.5% in test [5]; -41.1% (active) in test [6]. In addition, in test [7], the growth was 54.2%.

For `O=C1C(Cl)=C(NCc2ccco2)C(=O)c2ccccc21`, the growth in test [1] was 103%; in test [2] it was -38.4% (active); in test [3] it was 99.7%; in test [4] it was 22%; in test [5], 80.5%; in test [7], 62.6%.

Turning to `COc1ccccc1C(=O)/C=C/c1ccccc1`, the growth in test [1] was 77.5%; in test [2] it was 78.4%; in test [3], 67.4%; in test [4], 28.6%; in test [5] it was 37%; in test [6], 103%. In test [7], the growth was 55.2%.

For the molecule `C=C(C)CCC(C)N1CCC(N2CCC(C(=O)NCCc3ccccc3)CC2)CC1` (centres undefined), the growth in test [1] is 64.5%; in test [2], -18.5% (active); in test [3] it was 45.2%; in test [4], 9.23% (active); in test [5], 17.6%; in test [6] it was 131%. Besides, the growth in test [7] was 24.8%.

For the molecule `O=S(=O)(Nc1ncccn1)c1ccc(NC2Nc3nc4ccccc4nc3S2)cc1` (centres undefined), the growth is 95.9% in test [1]; 98.3% in test [2]; 99.3% in test [3]; 98.8% in test [4]; 101% in test [5]; 108% in test [6]. Also, the growth in test [7] is 106%.

Regarding `COc1nccc2cc3c(=O)n4c(cc5ccccc54)c(=O)n3c12`, the growth was 104% in test [1]; 110% in test [2]; 101% in test [3]; 49.1% in test [4]; 104% in test [5]; 104% in test [6]. Besides, in test [7], the growth is 103%.

As for `Cc1ccc(Cc2cnc(NC(=O)CN3C(=O)/C(=C\c4ccccc4)SC3=S)s2)cc1`, the growth in test [1] is 117%; in test [2] it was 107%; in test [3], 107%; in test [4], 95.8%; in test [5] it was 103%; in test [6] it was 105%. Moreover, the growth in test [7] is 103%.

Turning to `Nc1nc(N)c2c(n1)NC1(C=C(O)c3ccccc31)C1=C(N2)c2ccccc2C1=O` (centres undefined), the growth in test [1] was 112%; in test [2] it was 125%; in test [3], 99.4%; in test [5], 101%; in test [6] it was 109%; in test [7], 109%.

On to `COc1cc2nc(-c3cccc4cccnc34)nc(NC3CCN(Cc4ccccc4)CC3)c2cc1OC`, for which the growth is -65% (active) in test [1]; -93.3% (active) in test [2]; -74.8% (active) in test [3]; -77.2% (active) in test [4]; -63.7% (active) in test [5]; -76% (active) in test [7].

Turning to `O=C(NCc1ccccc1)C1CN(c2ccc(Cl)cc2)N(c2ccc(Cl)cc2)C1=O` (centres undefined), the growth in test [1] is 83.4%; in test [2], 3.28% (active); in test [3], 60.8%; in test [4], 49.8%; in test [5], 83.8%; in test [7], 59.8%.

For the molecule `O=C1C(=O)c2c(ccc3ccccc23)-c2ccccc21`, the growth in test [1] is -72.6% (active); in test [2] it was -58.6% (active); in test [3], -73% (active); in test [4], -47.6% (active); in test [5], -53.8% (active); in test [7], 18.4%.

Regarding `CC1=C(CC(=O)c2cccc([N+](=O)[O-])c2)C(=O)c2ccccc2C1=O`, the growth in test [1] was 2.6% (active); in test [2] it was -56.1% (active); in test [3], -41.2% (active); in test [4] it was 7.59% (active); in test [5], 9.03% (active); in test [7], 7.77% (active).

With `CCN(CCO)CCNc1ccc(C)c2sc3cc(Cl)ccc3c(=O)c12`, the growth was 69.6% in test [1]; -68.6% (active) in test [2]; -85% (active) in test [3]; -83.1% (active) in test [4]; -66.1% (active) in test [5]; 7.87% (active) in test [7].

Consider `O=c1[nH]nnc2c1ncn2C1OC(CO)C(O)C1O` (centres undefined), for which the growth in test [1] is 97.7%; in test [2], 76.5%; in test [3] it was 63.3%; in test [4], 63.9%; in test [5], 51.8%; in test [7], 60.7%.

Turning to `Cc1nc(Nc2ccccn2)sc1C(=O)/C=C/c1ccc(Cl)cc1`, the growth in test [1] is 19%; in test [2], -28.8% (active); in test [3] it was 25.2%; in test [5], 14.3%; in test [6], 21.6%; in test [7], 8.26% (active).

Consider `COc1ccc(C2Nc3ncnc(N)c3N=C3c4ccccc4C(=O)C32)cc1` (centres undefined), for which the growth is 94.3% in test [1]; 96.9% in test [2]; 103% in test [3]; 95.5% in test [4]; 95.7% in test [5]; 110% in test [7].

Take `CN1C(=O)N(C)C2C1NN=c1s/c(=C\c3c[nH]c4ccccc34)c(=O)n12` (centres undefined): the growth in test [1] was 12.3%; in test [2] it was 102%; in test [3] it was 28.6%; in test [5] it was 5.95% (active); in test [6], 27.3%; in test [7] it was 4.61% (active).
